Reference: PubChem BioAssay (EPA / NIEHS)
Active and inactive are the calls of the source. Rule for the calls: active = hit-call score of the fitted dose curve at least 0.9, where 1 is the maximum; inactive = score below 0.9.

Tests used:
[1] = read-out: catalase (CAT), CAT (gene 847); assay: LTEA_HepaRG_CAT: Life Technologies and Expression Analysis (LTEA) Assay for catalase (CAT) using HepaRG (AID 2283452); settings: mRNA level, 48 h; actives raise or lower the signal
Method in brief: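 Expression of CAT was quantified by TaqMan qRT-PCR with ACTB/GAPDH/POLR2A normalization after 48 h chemical exposure of HepaRG. Eight-point half-log series, top 100 uM, in 0.5% DMSO; gain or loss fitted against vehicle.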

[2] = read-out: flavin-containing dimethylaniline monooxygenases 3 (FMO3), FMO3 (gene 2328); assay: LTEA_HepaRG_FMO3: Life Technologies and Expression Analysis (LTEA) Assay for flavin-containing dimethylaniline monooxygenases 3 (FMO3) using HepaRG (AID 2283453); settings: mRNA level, 48 h; actives raise or lower the signal;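 for AC50: differentiated human HepaRG liver cells in serum-free induction medium; FMO3 transcript by TaqMan qRT-PCR normalized to ACTB GAPDH and POLR2A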
Method in brief: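 HepaRG, 48 h exposure, 8-pt half-log series from 100 uM, 0.5% DMSO vehicle, duplicates; FMO3 transcript by Fluidigm TaqMan qRT-PCR, housekeeping-normalized; gain/loss fit vs DMSO.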

[3] = read-out: Cytochrome P450 (CYP1A1), CYP1A1 (gene 1543); assay: LTEA_HepaRG_CYP1A1: Life Technologies and Expression Analysis (LTEA) Assay for Cytochrome P450 (CYP1A1) using HepaRG (AID 2283454); settings: mRNA level, 48 h; actives raise or lower the signal
Method in brief: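 CYP1A1 transcript levels measured by Fluidigm qRT-PCR against three housekeeping genes, 48 h after chemical dosing of human HepaRG cells (highest concentration 100 uM, half-log steps, 0.5% DMSO vehicle). Gain or loss of signal fitted relative to DMSO.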

[4] = read-out: CFLAR gene, CFLAR (gene 8837); assay: LTEA_HepaRG_CFLAR: Life Technologies and Expression Analysis (LTEA) Assay for CFLAR gene using HepaRG (AID 2283455); settings: mRNA level, 48 h; actives raise or lower the signal
Method in brief: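 HepaRG, 48 h exposure, 8-pt conc-response (100 uM top, half-log), 0.5% DMSO vehicle, duplicates. CFLAR expression by qRT-PCR; ACTB/GAPDH/POLR2A normalization; gain or loss fit vs DMSO baseline.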

[5] = read-out: growth arrest and DNA damage 45 (GADD45A), GADD45A (gene 1647); assay: LTEA_HepaRG_GADD45A: Life Technologies and Expression Analysis (LTEA) Assay for growth arrest and DNA damage 45 (GADD45A) using HepaRG (AID 2283458); settings: mRNA level, 48 h; actives raise or lower the signal
Method in brief: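 Human HepaRG liver cells are treated in duplicate for 48 h with chemicals in 0.5% DMSO, highest concentration 100 uM. Expression is read by qRT-PCR and analyzed in both directions against vehicle.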

[6] = read-out: Forkhead box O3 (FOXO3), FOXO3 (gene 2309); assay: LTEA_HepaRG_FOXO3: Life Technologies and Expression Analysis (LTEA) Assay for Forkhead box O3 (FOXO3) using HepaRG (AID 2283459); settings: mRNA level, 48 h; actives raise or lower the signal
Method in brief: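 HepaRG, 48 h post-dose; 8 conc., half-log from 100 uM, 0.5% DMSO, duplicates; serum-free induction medium. Readout: FOXO3 mRNA, TaqMan qRT-PCR, housekeeping-normalized. Bidirectional curve fit vs DMSO baseline.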

[7] = read-out: ABC Transporter (ABCB1), ABCB1 (gene 5243); assay: LTEA_HepaRG_ABCB1: Life Technologies and Expression Analysis (LTEA) Assay for ABC Transporter (ABCB1) using HepaRG (AID 2283460); settings: mRNA level, 48 h; actives raise or lower the signal
Method in brief: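 Expression of ABCB1 was quantified by qRT-PCR against three housekeeping genes after human HepaRG cultures received test chemicals for 48 hours. Concentrations spanned eight half-log steps topping at 100 uM in 0.5% DMSO; gain or loss of signal was fitted relative to vehicle.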

[8] = read-out: growth arrest and DNA damage 45 (GADD45B), GADD45B (gene 4616); assay: LTEA_HepaRG_GADD45B: Life Technologies and Expression Analysis (LTEA) Assay for growth arrest and DNA damage 45 (GADD45B) using HepaRG (AID 2283461); settings: mRNA level, 48 h; actives raise or lower the signal
Method in brief: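 Transcript level quantified by Fluidigm TaqMan qRT-PCR with three housekeeping genes for normalization, analyzed for up- or down-regulation against 0.5% DMSO. HepaRG cultures dosed 48 h at eight half-log concentrations up to 100 uM, duplicates.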

[9] = read-out: ABC Transporter (ABCC3), ABCC3 (gene 8714); assay: LTEA_HepaRG_ABCC3: Life Technologies and Expression Analysis (LTEA) Assay for ABC Transporter (ABCC3) using HepaRG (AID 2283462); settings: mRNA level, 48 h; actives raise or lower the signal
Method in brief: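 Transcript level by TaqMan qRT-PCR, normalised to three housekeeping genes, fitted in both directions relative to vehicle. Chemicals tested in duplicate at eight half-log concentrations up to 100 uM for 48 h on HepaRG cells (0.5% DMSO).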

[10] = read-out: ABC Transporter (ABCB11), ABCB11 (gene 8647); assay: LTEA_HepaRG_ABCB11: Life Technologies and Expression Analysis (LTEA) Assay for ABC Transporter (ABCB11) using HepaRG (AID 2283463); settings: mRNA level, 48 h; actives raise or lower the signal
Method in brief: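 ABCB11 transcript levels are read by Fluidigm TaqMan qRT-PCR after 48 h chemical treatment of human HepaRG cells. Concentrations span 100 uM downward in half-log steps with 0.5% DMSO; gain or loss is fitted against DMSO controls.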

[11] = read-out: ABC Transporter (ABCC2), ABCC2 (gene 1244); assay: LTEA_HepaRG_ABCC2: Life Technologies and Expression Analysis (LTEA) Assay for ABC Transporter (ABCC2) using HepaRG (AID 2283464); settings: mRNA level, 48 h; actives raise or lower the signal
Method in brief: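 Endpoint is ABCC2 transcript level from qRT-PCR, normalized to three housekeeping genes and fitted bidirectionally relative to DMSO. Human HepaRG cells received test chemical for 48 h at up to 100 uM (8 points, half-log steps, 0.5% DMSO), duplicate wells.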

[12] = read-out: Broad substrate specificity ATP-binding cassette transporter ABCG2 (Homo sapiens) (UniProt Q9UNQ0); assay: LTEA_HepaRG_ABCG2: Life Technologies and Expression Analysis (LTEA) Assay for ABC Transporter (ABCG2) using HepaRG (AID 2283465); settings: mRNA level, 48 h; actives raise or lower the signal
Method in brief: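 Read-out is ABCG2 mRNA induction or loss quantified by qRT-PCR after 48 h chemical treatment of human HepaRG cells, normalized to three housekeeping genes. Concentrations reached 100 uM top in half-log steps; fitting was bidirectional against 0.5% DMSO.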

[13] = read-out: ATP-citrate lyase (ACLY), ACLY (gene 47); assay: LTEA_HepaRG_ACLY: Life Technologies and Expression Analysis (LTEA) Assay for ATP-citrate lyase (ACLY) using HepaRG (AID 2283466); settings: mRNA level, 48 h; actives raise or lower the signal
Method in brief: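 HepaRG, 48 h exposure, 8-pt half-log dilutions (top 100 uM), 0.5% DMSO. Readout: ACLY mRNA, TaqMan qRT-PCR, housekeeping-normalized (ACTB/GAPDH/POLR2A). Bidirectional curve fit vs DMSO.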

[14] = read-out: Peroxisomal acyl-coenzyme A oxidase 1 (ACOX1) gene, ACOX1 (gene 51); assay: LTEA_HepaRG_ACOX1: Life Technologies and Expression Analysis (LTEA) Assay for Peroxisomal acyl-coenzyme A oxidase 1 (ACOX1) gene using HepaRG (AID 2283467); settings: mRNA level, 48 h; actives raise or lower the signal
Method in brief: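 Measured by qRT-PCR against three housekeeping genes: ACOX1 transcript change in human HepaRG cells after 48 h dosing. Concentrations ran up to 100 uM in half-log steps. Curves were fitted bidirectionally relative to 0.5% DMSO.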

[15] = read-out: Alkaline Phosphatase, Placental (ALPP) gene, ALPP (gene 250); assay: LTEA_HepaRG_ALPP: Life Technologies and Expression Analysis (LTEA) Assay for Alkaline Phosphatase, Placental (ALPP) gene using HepaRG (AID 2283468); settings: mRNA level, 48 h; actives raise or lower the signal
Method in brief: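 ALPP transcript level, measured by qRT-PCR and normalized to three housekeeping genes (ACTB, GAPDH, POLR2A), after 48 h dosing of differentiated HepaRG in serum-free induction medium. Top concentration 100 uM with half-log dilutions (8 points, 0.5% DMSO, duplicates); bidirectional fitting relative to DMSO.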

[16] = read-out: Bcl-2 (BAD) gene, BAD (gene 572); assay: LTEA_HepaRG_BAD: Life Technologies and Expression Analysis (LTEA) Assay for Bcl-2 (BAD) gene using HepaRG (AID 2283469); settings: mRNA level, 48 h; actives raise or lower the signal
Method in brief: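 BAD transcript change, measured by qRT-PCR against three housekeeping genes and fitted in both directions relative to 0.5% DMSO, after 48 h chemical treatment of human HepaRG liver cells at concentrations up to 100 uM.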

[17] = read-out: Bcl-2 (BAX) gene, BAX (gene 581); assay: LTEA_HepaRG_BAX: Life Technologies and Expression Analysis (LTEA) Assay for Bcl-2 (BAX) gene using HepaRG (AID 2283470); settings: mRNA level, 48 h; actives raise or lower the signal
Method in brief: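 Concentration-response endpoint fitted in both directions relative to 0.5% DMSO vehicle. Human HepaRG cultures receive test chemicals for 48 h at up to 100 uM; BAX mRNA is quantified by qRT-PCR against housekeeping genes.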

[18] = read-out: adenosine kinase (ADK) gene, ADK (gene 132); assay: LTEA_HepaRG_ADK: Life Technologies and Expression Analysis (LTEA) Assay for adenosine kinase (ADK) gene using HepaRG (AID 2283471); settings: mRNA level, 48 h; actives raise or lower the signal
Method in brief: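 HepaRG (human liver), 48 h chemical exposure, 8-pt half-log series, top 100 uM, 0.5% DMSO vehicle. Readout: ADK mRNA by qRT-PCR vs housekeeping genes; bidirectional curve fit relative to DMSO baseline.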

[19] = read-out: Forkhead box O1 (FOXO1), FOXO1 (gene 2308); assay: LTEA_HepaRG_FOXO1: Life Technologies and Expression Analysis (LTEA) Assay for Forkhead box O1 (FOXO1) using HepaRG (AID 2283456); settings: mRNA level, 48 h; actives raise or lower the signal
Method in brief: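 Readout is FOXO1 transcript level by multiplexed qRT-PCR against three housekeeping genes, curve-fitted in both directions relative to 0.5% DMSO vehicle. Human HepaRG cultures received chemicals for 48 h, up to 100 uM in half-log steps.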

[20] = CEETOX_H295R_TESTO: CeeTox H295R High-throughput Steroidogenesis Assay for Testosterone (TESTO) (AID 2283457); settings: actives raise or lower the signal
Method in brief: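 Testosterone secreted into the medium over 48 h by H295R cells (maximum passage 10) was quantified by LC-MS/MS after MTBE extraction. Fitted in both directions against DMSO, with concentrations diluted until MTT viability was ≥70%.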

Measured: AC50

Chain of Broad substrate specificity ATP-binding cassette transporter ABCG2 (Homo sapiens) (Q9UNQ0 whole entry, looked up): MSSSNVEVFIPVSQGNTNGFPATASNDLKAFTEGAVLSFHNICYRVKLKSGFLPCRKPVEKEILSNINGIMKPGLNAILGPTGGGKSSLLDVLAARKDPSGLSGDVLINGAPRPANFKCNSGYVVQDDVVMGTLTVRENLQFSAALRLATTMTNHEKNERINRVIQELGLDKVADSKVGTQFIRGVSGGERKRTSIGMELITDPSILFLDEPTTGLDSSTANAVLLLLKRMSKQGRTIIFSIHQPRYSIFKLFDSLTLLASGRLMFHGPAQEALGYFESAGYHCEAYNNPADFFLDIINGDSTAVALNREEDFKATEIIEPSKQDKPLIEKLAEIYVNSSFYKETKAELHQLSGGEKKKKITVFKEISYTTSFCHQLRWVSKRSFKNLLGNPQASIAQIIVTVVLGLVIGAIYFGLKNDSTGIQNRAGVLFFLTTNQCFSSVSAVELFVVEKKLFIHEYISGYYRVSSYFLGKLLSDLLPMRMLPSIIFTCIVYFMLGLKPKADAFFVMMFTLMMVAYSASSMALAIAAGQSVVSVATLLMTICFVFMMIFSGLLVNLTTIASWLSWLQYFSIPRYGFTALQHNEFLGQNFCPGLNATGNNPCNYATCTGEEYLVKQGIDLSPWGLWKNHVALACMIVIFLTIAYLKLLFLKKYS

c1ccc(NNc2ccccc2)cc1
active: [3] 31.6 µM | [8] 50 µM
inactive: [1] | [2] | [4] | [5] | [6] | [7] | [9] | [10] | [11] | [12] | [13] | [14] | [15] | [16] | [17] | [18]

Nc1ccc(Cl)cc1N
active: [1] 18.7 µM | [2] 23.1 µM | [3] 1.81 µM | [19] 29.4 µM | [5] 13.3 µM | [6] 21.5 µM | [7] 19.6 µM | [8] 13.3 µM | [9] 35.8 µM | [10] 19 µM | [11] 37.3 µM | [14] 27 µM | [17] 13.2 µM
inactive: [20] | [12] | [13] | [15] | [16] | [18]

C=CCc1ccc2c(c1)OCO2
active: [3] 50 µM
inactive: [1] | [2] | [19] | [5] | [6] | [7] | [8] | [9] | [10] | [11] | [12] | [13] | [14] | [15] | [16] | [17] | [18]

[Cl-].[Cl-].[Hg+2]
active: [3] 50 µM | [8] 50 µM
inactive: [1] | [2] | [4] | [5] | [6] | [7] | [9] | [10] | [11] | [12] | [13] | [14] | [15] | [16] | [17] | [18]
